Results: PubChem BioAssay (Tox21)
“And” between values parts separate entries of the source, which are not always exact repeats. Equal values may be shown once. Results filed as inconclusive are left out. The source holds several records for some structures; these can differ, active in one and inactive in another. The source made the active and inactive calls. Unless noted, the call rests on the fitted dose curve.

What was measured:
[1] = target: Gonadotropin-releasing hormone receptor (Homo sapiens) (UniProt P30968); test: Human gonadotropin-releasing hormone receptor (GnRHR) small molecule agonists, calcium flux assay in GnRHR-HEK293 cells (AID 1920063); further: nearly all actives have a fitted effect of over 35% in size
In short: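 HEK293 cells stably expressing human GnRHR were plated 18 h at 37 °C, loaded with calcium dye 1 h at 37 °C, then given compound in agonist mode; fluorescence (Ex/Em 480/540) read kinetically for 3 min at 1 s intervals.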

[2] = target: KiSS-1 receptor (Homo sapiens) (UniProt Q969F8); test: Human kisspeptin (KISS1R) small molecule agonists, calcium flux assay in KISS1R-HEK293 cells (AID 1920064; active means well fitted activation curve with a large enough effect in the repeat runs)
In short: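 HEK293 cells stably expressing human KISS1R were plated 18 h at 37 °C, loaded with calcium dye for 1 h at 37 °C, then given compound by pin tool. Fluorescence (Ex/Em 480/540) was read kinetically for 3 min.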

[3] = G protein-coupled receptor (GPCR) small molecule agonists, calcium flux assay: HEK293 wild type cell line counter screen (AID 1920065)
In short: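 Cells were plated and cultured 18 h at 37 C/5% CO2, then loaded with calcium dye for 1 h at 37 C. Compounds in DMSO were pin-transferred in agonist mode, and fluorescence (Ex/Em 480/540) was read kinetically for 3 min at 1 s intervals.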

[4] = p53 small molecule agonists, cell-based qHTS assay with human liver microsomes (AID 1963577);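 further: p53 response element beta-lactamase reporter cells with liver microsomes plus NADPH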
In short: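 With metabolic activation: human liver microsomes (0.5 mg/mL final) plus NADPH (0.5 mg/mL final) added alongside compounds to p53RE-bla cells; 16 h 37 C exposure; beta-lactamase read by LiveBLAzer fluorescence.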

[5] = p53 small molecule agonists, cell-based qHTS assay with rat liver microsomes (AID 1963578)
In short: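 Metabolic activation by rat liver microsomes and NADPH, each 0.5 mg/mL final, added right after compounds to p53RE-bla reporter cells (4,000/well, plated 5 h earlier). 16 h at 37 C, then LiveBLAzer substrate for 2 h at room temperature in the dark; fluorescence read-out.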

[6] = p53 small molecule agonists, cell-based qHTS assay with human liver microsomes: qHTS cell viability counter screen (AID 1963579); further: nearly all actives have a fitted effect of over 45% in size; further: potency means the concentration at half of the fitted maximal effect
In short: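 Metabolic activation used human liver microsomes and NADPH, both 0.5 mg/mL final, over 16 hours at 37 C on p53RE-bla cells (4,000/well). Cytotoxicity measured by CellTiter-Glo luminescence, 30 min at room temperature.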

[7] = p53 small molecule agonists, cell-based qHTS assay with rat liver microsomes: qHTS cell viability counter screen (AID 1963580); further: nearly all actives have a fitted effect of over 45% in size; further: potency means the concentration at half of the fitted maximal effect
In short: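 p53RE-bla HCT-116 cells were exposed 16 h at 37 C to compounds with rat liver microsomes (0.5 mg/mL) and NADPH (0.5 mg/mL). Viability was measured in the same wells as ATP content by CellTiter-Glo luminescence.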

[8] = p53 small molecule agonists, cell-based qHTS assay: qHTS cell viability counter screen (AID 1963581); further: nearly all actives have a fitted effect of over 45% in size; further: potency means the concentration at half of the fitted maximal effect
In short: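 p53RE-bla HCT-116 cells were exposed to compounds for 16 h at 37 C; after the beta-lactamase FRET read in the same wells, CellTiter-Glo was added and luminescence (intracellular ATP) read after 30 min at room temperature.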

[9] = p53 small molecule agonists, cell-based qHTS assay (AID 1963582; active means well fitted activation curve with a large enough effect in the signal ratio in the repeat runs, not every such curve was filed as active; the % refers to the signal ratio)
In short: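 p53RE-bla beta-lactamase reporter cells rested 5 h at 37 C/5% CO2, then received compounds in DMSO by pin transfer and were incubated 16 h at 37 C. LiveBLAzer B/G FRET substrate was loaded for 2 h at room temperature before fluorescence reading.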

[10] = target: 5-hydroxytryptamine receptor 2A (Homo sapiens) (UniProt P28223); test: 5-hydroxytryptamine receptor 2A (HTR2A) small molecule antagonists, cell-based qHTS assay (AID 1963586); further: nearly all actives have a fitted effect of over 45% in size; further: potency means the concentration at half of the fitted maximal effect
In short: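 Antagonist-mode intracellular calcium assay: DOI (4 nM) added after 5 min compound pre-incubation at room temperature to dye-loaded HTR2A-CHO cells. Fluorescence followed for 3 min, sampled every second.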

[11] = target: 5-hydroxytryptamine receptor 2A (Homo sapiens) (UniProt P28223); test: 5-hydroxytryptamine receptor 2A (HTR2A) small molecule agonists, cell-based qHTS assay (AID 1963587); further: nearly all actives have a fitted effect of over 30% in size
In short: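 CHO cells stably expressing human HTR2A, plated 18 h, loaded with calcium dye 1 h at 37 C. Agonist mode: compounds added and intracellular calcium fluorescence recorded kinetically for 2 min at 1 sec intervals.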

[12] = target: Muscarinic acetylcholine receptor M1 (Homo sapiens) (UniProt P11229); test: Cholinergic receptor muscarinic 1 (CHRM1) small molecule antagonists, cell-based qHTS assay (AID 1963588); further: nearly all actives have a fitted effect of over 40% in size
In short: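 CHRM1-CHO calcium-flux assay, antagonist mode. Cells were seeded 18 h, dye-loaded 1 h at 37 C and given compound for 5 min at RT, then acetylcholine was added at 50nM. FDSS fluorescence was read 3 min; 15 concentrations, three runs.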

[13] = target: Muscarinic acetylcholine receptor M1 (Homo sapiens) (UniProt P11229); test: Cholinergic receptor muscarinic 1 (CHRM1) small molecule agonists, cell-based qHTS assay (AID 1963589); further: nearly all actives have a fitted effect of over 35% in size
In short: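 CHO cells stably expressing human CHRM1, seeded 18 h at 37 C/5% CO2, dye-loaded 1 h at 37 C, then given compound in agonist mode; intracellular calcium fluorescence read kinetically at 1 s intervals. Fifteen concentrations, three independent runs.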

[14] = cAMP Responsive Elements (CRE) small molecule agonists, cell-based qHTS assay (AID 1963590)
In short: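 CRE-bla HEK 293T cells in DMEM with 10% dialyzed FBS, NEAA, pyruvate and 25 mM HEPES were plated 18 h at 37 C/5% CO2, then exposed to compounds in DMSO for 3 h before LiveBLAzer B/G FRET substrate addition.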

[15] = cAMP Responsive Elements (CRE) small molecule antagonists, cell-based qHTS assay (AID 1963591; active means well fitted inhibition curve with a large enough effect in the signal ratio in the repeat runs, not every such curve was filed as active; the % refers to the signal ratio)
In short: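 CRE-bla HEK293T cells were plated 18 h at 37 °C/5% CO2, pinned with compound in DMSO, then stimulated with NKH477 at 0.25 uM final for 3 h. LiveBLAzer B/G FRET substrate was added and plates incubated 2 h at room temperature.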

[16] = target: Beta-2 adrenergic receptor (Homo sapiens) (UniProt P07550); test: Adrenergic beta2 receptor (ADRB2) small molecule antagonists, cell-based qHTS assay (AID 1963592); further: series mostly up to about 92 µM; nearly all actives have a fitted effect of over 50% in size
In short: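 Cells (CHO, stable ADRB2 overexpression) incubated 18-20hr at 37C; compounds added from DMSO; agonist mix (1nM isoproterenol, 100uM IBMX, 25uM Ro-20-1724) added; 0.5hr RT; d2-cAMP and anti-cAMP-cryptate added; 1hr RT; 665/615 nm read.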

[17] = target: Beta-2 adrenergic receptor (Homo sapiens) (UniProt P07550); test: Adrenergic beta2 receptor (ADRB2) small molecule agonists, cell-based qHTS assay (AID 1963593);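 further: CHO cells stably overexpressing human ADRB2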
In short: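 CHO cells stably over-expressing ADRB2 were plated overnight at 37C, then dosed with compounds plus a stimulation mix containing 100uM IBMX and 25uM Ro-20-1724 for 0.5hr at room temperature. cAMP was measured by HTRF competition, 1hr.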

[18] = target: D(2) dopamine receptor (Homo sapiens) (UniProt P14416); test: Dopamine D2 receptor (DRD2) small molecule agonists, cell-based qHTS assay (AID 1963594); further: nearly all actives have a fitted effect of over 35% in size
In short: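 HEK293 cells stably expressing human DRD2, pre-treated with PDE inhibitor Ro20-1724 (0.1 mM final) and compound 10 min at room temperature, then stimulated with NKH477 (200nM […]) for 30 min. cAMP read by HTRF (665/620 nm).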

[19] = target: D(2) dopamine receptor (Homo sapiens) (UniProt P14416); test: Dopamine D2 receptor (DRD2) small molecule antagonists, cell-based qHTS assay (AID 1963595; active means well fitted inhibition curve with a large enough effect in the signal ratio in the repeat runs, with a control signal flat; the % refers to the signal ratio)
In short: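 In this cell-based antagonist screen, compounds act for 10 min at room temperature before a 30 min challenge with 12 nM quinpirole and 200 nM NKH477. cAMP is quantified by HTRF competition in DRD2-HEK293 cells containing 0.1 mM Ro20-1724.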

[20] = Nuclear factor erythroid 2-related factor 2/antioxidant responsive element (Nrf2/ARE) small molecule agonists: luciferase reporter gene qHTS assay in human keratinocytes (AID 1919969); further: nearly all actives have a fitted effect of over 35% in size; further: potency means the concentration at half of the fitted maximal effect

Measured: Potency

Sequence of Gonadotropin-releasing hormone receptor (Homo sapiens) (P30968 whole entry, looked up): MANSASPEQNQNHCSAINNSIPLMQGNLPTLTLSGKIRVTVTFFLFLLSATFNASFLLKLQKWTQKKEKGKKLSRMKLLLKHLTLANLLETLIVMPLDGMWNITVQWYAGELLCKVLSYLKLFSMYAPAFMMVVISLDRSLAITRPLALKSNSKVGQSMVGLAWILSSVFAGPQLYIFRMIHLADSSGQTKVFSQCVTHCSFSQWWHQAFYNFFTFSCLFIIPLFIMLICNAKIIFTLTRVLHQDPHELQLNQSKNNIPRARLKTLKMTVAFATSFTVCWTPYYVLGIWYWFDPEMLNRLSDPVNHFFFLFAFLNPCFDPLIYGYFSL
Sequence of D(2) dopamine receptor (Homo sapiens) (P14416 whole entry, looked up): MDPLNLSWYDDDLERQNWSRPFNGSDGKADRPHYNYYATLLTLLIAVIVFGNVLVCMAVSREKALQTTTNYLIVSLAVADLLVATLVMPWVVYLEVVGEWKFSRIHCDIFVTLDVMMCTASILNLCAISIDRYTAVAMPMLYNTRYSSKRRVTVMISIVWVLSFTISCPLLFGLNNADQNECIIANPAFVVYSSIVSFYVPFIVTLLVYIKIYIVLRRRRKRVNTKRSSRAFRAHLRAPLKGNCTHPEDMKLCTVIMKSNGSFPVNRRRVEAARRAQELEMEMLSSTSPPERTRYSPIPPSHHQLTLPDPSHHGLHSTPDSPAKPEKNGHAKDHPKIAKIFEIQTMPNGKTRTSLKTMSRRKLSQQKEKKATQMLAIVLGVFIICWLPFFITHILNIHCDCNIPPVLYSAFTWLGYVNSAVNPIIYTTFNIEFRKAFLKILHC
Sequence of KiSS-1 receptor (Homo sapiens) (Q969F8 whole entry, looked up): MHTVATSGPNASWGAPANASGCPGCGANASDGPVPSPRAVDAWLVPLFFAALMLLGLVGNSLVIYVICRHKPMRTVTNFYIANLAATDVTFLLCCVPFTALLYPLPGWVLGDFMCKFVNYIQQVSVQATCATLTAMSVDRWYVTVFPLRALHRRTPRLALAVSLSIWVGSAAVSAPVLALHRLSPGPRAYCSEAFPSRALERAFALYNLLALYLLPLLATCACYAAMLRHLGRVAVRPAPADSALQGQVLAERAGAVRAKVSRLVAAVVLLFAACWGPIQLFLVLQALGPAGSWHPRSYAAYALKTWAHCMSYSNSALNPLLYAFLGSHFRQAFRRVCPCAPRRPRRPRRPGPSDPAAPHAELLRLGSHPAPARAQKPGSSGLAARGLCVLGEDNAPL
Sequence of 5-hydroxytryptamine receptor 2A (Homo sapiens) (P28223 whole entry, looked up): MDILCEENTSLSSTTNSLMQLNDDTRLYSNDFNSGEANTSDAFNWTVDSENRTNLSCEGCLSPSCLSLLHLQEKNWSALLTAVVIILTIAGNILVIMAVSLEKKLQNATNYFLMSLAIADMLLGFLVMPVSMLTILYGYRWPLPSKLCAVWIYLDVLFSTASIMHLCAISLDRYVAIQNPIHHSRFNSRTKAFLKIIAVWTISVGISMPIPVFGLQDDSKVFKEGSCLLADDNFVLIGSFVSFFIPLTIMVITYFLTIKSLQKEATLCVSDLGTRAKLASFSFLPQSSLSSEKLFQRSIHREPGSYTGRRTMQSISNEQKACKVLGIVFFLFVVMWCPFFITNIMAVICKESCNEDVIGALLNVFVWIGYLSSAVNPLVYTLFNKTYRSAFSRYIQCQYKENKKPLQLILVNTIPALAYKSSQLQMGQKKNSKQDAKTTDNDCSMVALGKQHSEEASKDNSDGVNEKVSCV
Sequence of Muscarinic acetylcholine receptor M1 (Homo sapiens) (P11229 whole entry, looked up): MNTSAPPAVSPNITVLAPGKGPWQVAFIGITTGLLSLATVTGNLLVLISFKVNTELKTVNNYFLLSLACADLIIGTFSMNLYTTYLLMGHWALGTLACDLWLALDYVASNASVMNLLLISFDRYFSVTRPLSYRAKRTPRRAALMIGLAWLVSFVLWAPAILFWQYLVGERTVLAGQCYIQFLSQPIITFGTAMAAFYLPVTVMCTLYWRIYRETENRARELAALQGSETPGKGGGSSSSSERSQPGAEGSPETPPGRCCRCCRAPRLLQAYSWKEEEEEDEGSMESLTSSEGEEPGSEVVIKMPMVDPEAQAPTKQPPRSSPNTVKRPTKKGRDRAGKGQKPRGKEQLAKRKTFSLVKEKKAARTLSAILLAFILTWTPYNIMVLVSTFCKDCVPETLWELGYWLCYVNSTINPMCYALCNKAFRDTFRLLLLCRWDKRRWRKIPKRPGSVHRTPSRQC
Sequence of Beta-2 adrenergic receptor (Homo sapiens) (P07550 whole entry, looked up): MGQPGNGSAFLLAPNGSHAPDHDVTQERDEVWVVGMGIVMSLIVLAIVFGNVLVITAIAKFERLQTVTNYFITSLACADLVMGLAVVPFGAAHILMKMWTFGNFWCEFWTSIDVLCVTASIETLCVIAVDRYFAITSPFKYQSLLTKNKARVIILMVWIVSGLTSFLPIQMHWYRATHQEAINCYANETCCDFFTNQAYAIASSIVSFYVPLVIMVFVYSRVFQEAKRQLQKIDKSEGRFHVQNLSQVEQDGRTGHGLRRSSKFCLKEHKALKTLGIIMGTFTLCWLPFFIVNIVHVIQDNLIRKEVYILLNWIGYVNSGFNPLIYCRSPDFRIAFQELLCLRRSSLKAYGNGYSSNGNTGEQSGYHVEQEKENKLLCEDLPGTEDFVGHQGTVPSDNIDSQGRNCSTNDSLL

CON(C)C(=O)Nc1ccc(Cl)c(Cl)c1
inactive: [1] | [2] | [3] | [4] | [5] | [6] | [7] | [8] | [9] | [10] | [11] | [12] | [13] | [14] | [15] | [16] | [17] | [18] | [19]

C[C@@H]1O[C@@H](O[C@H]2C[C@@H](O)[C@]3(CO)[C@H]4[C@H](O)C[C@]5(C)[C@@H](C6=CC(=O)OC6)CC[C@]5(O)[C@@H]4CC[C@]3(O)C2)[C@H](O)[C@H](O)[C@H]1O
inactive: [1] | [2] | [3] | [17] | [18] | [19]
active: [20] 163 nM and 211 nM | [7] 0.112 µM | [8] 0.126 µM
68.8 nM (active) and inactive: [6]

CC(C)(C)OOC(C)(C)CCC(C)(C)OOC(C)(C)C
inactive: [20] | [1] | [3] | [4] | [5] | [6] | [7] | [8] | [9] | [10] | [11] | [12] | [13] | [14] | [15] | [16] | [17] | [19]

CNC(=O)Oc1cccc2c1OC(C)(C)C2
inactive: [20] | [1] | [2] | [3] | [6] | [8] | [9] | [10] | [11] | [12] | [13] | [14] | [16] | [17] | [18] | [19]

CCCOC(=O)c1cncn1C(C)c1ccccc1 (configuration not stated)
inactive: [20] | [1] | [3] | [4] | [5] | [6] | [7] | [9] | [10] | [11] | [12] | [13] | [14] | [15] | [17] | [18] | [19]

CCC(=O)OC1(c2ccccc2)CCN(C)CC1
inactive: [20] | [1] | [3] | [4] | [5] | [6] | [7] | [8] | [10] | [11] | [12] | [13] | [14] | [15] | [16] | [17] | [18] | [19]

CC(C)(O)C(=O)Nc1ccc([N+](=O)[O-])c(C(F)(F)F)c1
inactive: [20] | [1] | [3] | [4] | [5] | [7] | [8] | [10] | [11] | [13] | [16] | [18] | [19]

O=C(O)C(Cl)(Cl)Cl
inactive: [20] | [2] | [3] | [4] | [5] | [6] | [7] | [8] | [14] | [16] | [17] | [18] | [19]

COC(=O)Cc1ccccc1
inactive: [20] | [1] | [3] | [4] | [5] | [6] | [7] | [8] | [9] | [10] | [11] | [12] | [14] | [15] | [16] | [17] | [18]

O=C(O)C(F)(F)C(F)(F)C(F)(F)C(F)(F)C(F)(F)C(F)(F)F
inactive: [1] | [2] | [3] | [4] | [5] | [6] | [7] | [8] | [10] | [11] | [12] | [13] | [15] | [16] | [17] | [18]

CCCCCCCCCCCCn1cc[n+](C)c1
inactive: [20] | [2] | [3] | [13] | [15] | [16] | [17] | [18] | [19]
inactive and 33.7 µM (active): [10]

ClC(Cl)(Cl)c1ccccc1
inactive: [20] | [1] | [3] | [4] | [5] | [6] | [7] | [8] | [9] | [10] | [11] | [12] | [13] | [14] | [15] | [16] | [17] | [18] | [19]

Clc1cccc(Cl)c1
inactive: [20] | [1] | [2] | [3] | [6] | [7] | [8] | [10] | [11] | [12] | [13] | [14] | [15] | [17] | [18] | [19]
